Only some compounds are listed: those with a hit (about 7.5% of all), similar ones and a draw of the others.
FLuc modulator – qHTS profiling assay for firefly luciferase inhibitor/activator using purifed enzyme and Km concentrations of substrates (counterscreen for miR-21 project). Luciferin 4-monooxygenase (Photinus pyralis), P08659. Potency, µM (top dose mostly 57.5 µM), hits mostly inhibitors. AID 588342, 2011. purified FLuc, Km substrates, luminescence inhibition. hit rate 6.9% among 360,000; also: nearly all actives have a fitted effect of over 55% in size
Target sequence (P08659 whole entry, looked up): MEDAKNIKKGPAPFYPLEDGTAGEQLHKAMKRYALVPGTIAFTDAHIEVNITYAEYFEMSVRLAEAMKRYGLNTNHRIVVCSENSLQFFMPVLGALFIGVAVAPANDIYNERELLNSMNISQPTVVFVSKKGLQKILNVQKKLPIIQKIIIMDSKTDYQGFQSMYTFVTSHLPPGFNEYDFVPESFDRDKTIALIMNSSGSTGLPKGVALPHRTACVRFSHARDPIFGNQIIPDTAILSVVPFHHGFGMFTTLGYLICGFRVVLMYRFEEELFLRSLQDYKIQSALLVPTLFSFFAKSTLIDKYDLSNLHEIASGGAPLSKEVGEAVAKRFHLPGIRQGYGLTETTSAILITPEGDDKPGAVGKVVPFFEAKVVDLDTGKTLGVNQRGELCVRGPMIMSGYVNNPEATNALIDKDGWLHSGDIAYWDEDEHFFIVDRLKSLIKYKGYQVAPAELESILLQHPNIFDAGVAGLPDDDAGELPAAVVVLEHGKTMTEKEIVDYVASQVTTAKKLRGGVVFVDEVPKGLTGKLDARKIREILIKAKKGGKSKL
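Purified P. pyralis luciferase, 10 nM final, with Km-level 10 uM D-luciferin and 10 uM ATP in 50 mM Tris acetate pH 7.5, 10 mM Mg acetate, 0.01% Tween-20, 0.05% BSA; 6-point qHTS titration about 60 µM downward; luminescence read.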
Rab9 prom act – qHTS Assay for Rab9 Promoter Activators. Huh7 Rab9 promoter-luciferase reporter, luminescence, 24 h. Potency, µM (titrated, usually from 9.22 µM), most hits filed as activators. hit rate 2.8% among 320,000; also: nearly all actives have a fitted effect of over 60% in size
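Luciferase signal after 10 min detection reagent at ambient indicates Rab9 promoter upregulation; stably transfected Huh7 cells were treated 24 h with compound in DMSO at 37 °C, 5% CO2.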
NPC1 promoter act – qHTS Assay for NPC1 Promoter Activators. Huh7 NPC1 promoter luciferase reporter, 24 h. Potency, µM (top dose mostly 9.22 µM), usual class: activators. hit rate 2.4% among 320,000. AID 485313, 2010; also: nearly all actives have a fitted effect of over 60% in size
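Stably transfected Huh7 (NPC1 promoter→luciferase), 1500 cells/well in Opti-MEM + 10% FBS, 2 h settle, then compound 24 h at 37 °C. Luminescence after 10 min with Amplite reagent.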
ELG1 genotox – qHTS screen for small molecules that induce genotoxicity in human embryonic kidney (HEK293T) cells expressing luciferase-tagged ELG1. hit rate 1.3% among 330,000. Potency, µM (titrated, usually from 46 µM), most hits filed as activators. HEK293T ELG1-luciferase reporter, luminescence, 16 h. AID 504466, 2011; also: nearly all actives have a fitted effect of over 60% in size
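16 hr compound incubation (37 °C, 5% CO2) of HEK293T cells carrying luciferase-tagged ELG1; luciferase then measured by ONE-Glo luminescence after 30 min at RT.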
SMN2 splice up – qHTS Assay for Enhancers of SMN2 Splice Variant Expression. HEK293 SMN2-luciferase splicing reporter, luminescence, 30-36 h. hit rate 2.8% among 210,000. AID 1458, 2008. Potency, µM (top dose mostly 46.1 µM), actives largely listed as activators; also: nearly all actives have a fitted effect of over 55% in size
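HEK293 cells carry an SMN2 […]–luciferase reporter in which exon 7 inclusion puts luciferase in frame. Cells were plated 10-12 h before compound addition, then incubated 30-36 h at 37C. ONE-Glo luminescence was read; sodium butyrate at 4.5 mM final served as control.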
Large screens that a line does not name were inactive. Calls follow the shape of the dose curve; as a rule, active = well fitted curve in the direction sought with a large enough effect; inconclusive = small, poorly fitted or top-dose-only effect, or another doubt; inactive = no such curve, though single readings can be large; an effect the other way counts as inactive or inconclusive.

S=C(Nc1ccc(Oc2ccccc2)cc1)NC1CCCC1	FLuc modulator inconclusive, SMN2 splice up inconclusive
N/C(=N\N=C\c1ccc(O)c(O)c1)c1nonc1N	FLuc modulator 15.1µM, Rab9 prom act inconclusive, NPC1 promoter act inconclusive, ELG1 genotox inconclusive (no result: SMN2 splice up)
O=C(N/N=C\c1cccnc1)c1ccc(Cl)cc1Cl	FLuc modulator inconclusive (no result: SMN2 splice up)
Cc1ccc(N=Cc2sc(O)c3ccccc23)cc1	FLuc modulator 1.1µM, Rab9 prom act 1.3µM, NPC1 promoter act 2µM, ELG1 genotox inconclusive, SMN2 splice up 4.5µM
CCN(C(=O)c1cc2c(s1)-c1c(C)cccc1OC2)c1ccccc1F	none (no result: Rab9 prom act, NPC1 promoter act, ELG1 genotox)
Cc1ccc(NC(=O)CSc2nnc3[nH]c(=O)cc(-c4ccccc4)n23)cc1Cl	FLuc modulator 0.67µM (no result: Rab9 prom act, NPC1 promoter act, ELG1 genotox, SMN2 splice up)
COc1cc(/C=N\NC(=O)c2cccnc2)ccc1OC(=O)c1ccccc1Cl	FLuc modulator 11µM (no result: SMN2 splice up)
Cc1noc(N)c1C(=O)Nc1ccc(C(C)(C)C)cc1	FLuc modulator 3.38µM, Rab9 prom act 3.16µM, NPC1 promoter act 2.51µM, ELG1 genotox inconclusive, SMN2 splice up inconclusive
COC(=O)C(Cc1ccccc1)NC(=O)c1ccc(C)cc1 (stereo not given)	FLuc modulator 6.01µM
COc1ccc(CC2SC(=Nc3ccc(F)cc3)NC2=O)cc1 (stereo not given)	none
c1ccc2nc3ccccc3nc2c1	none
Cc1cc(C)c2c(-n3cccc3)c(C(=O)NCc3cccc(F)c3)sc2n1	none (no result: Rab9 prom act, NPC1 promoter act, ELG1 genotox, SMN2 splice up)
O=C(NCc1ccco1)/C(=C\c1ccco1)NC(=O)c1cccs1	none (no result: SMN2 splice up)
CC1=NN(c2ccccc2)C(=O)/C1=C\N(O)c1ccccc1	FLuc modulator inconclusive (no result: SMN2 splice up)
COC(=O)CCC(NC(=O)c1cc(-c2ccc3c(c2)OCCO3)oc1C)C(=O)OC (stereo not given)	FLuc modulator 17µM
COc1ccc(C(=O)C2CCN(C(=S)NCCc3ccc(OC)c(OC)c3)CC2)cc1	FLuc modulator 19µM (no result: SMN2 splice up)
O=C(CN1c2ccccc2Sc2ccccc21)NNC(=O)Nc1ccc(Cl)cc1	none (no result: SMN2 splice up)
Cc1occc1C(=O)Nc1cccc([N+](=O)[O-])c1	none
Cn1c(NC(=O)c2ccc(F)cc2)nc2ccccc21	FLuc modulator 3µM, Rab9 prom act 4µM, NPC1 promoter act 3.5µM, ELG1 genotox inconclusive (no result: SMN2 splice up)
COc1ccc(S(=O)(=O)c2c(Nc3c(C)cccc3C)sc(C(=O)c3ccc4c(c3)OCO4)c2N)cc1	none (no result: Rab9 prom act, NPC1 promoter act, ELG1 genotox, SMN2 splice up)
Cc1cc(C)c2c(CN3CCC(C)CC3)cc(=O)oc2c1	FLuc modulator 15µM, Rab9 prom act inconclusive, NPC1 promoter act inconclusive, ELG1 genotox inconclusive (no result: SMN2 splice up)
O=C(CSc1ccc2nc(-c3ccccc3)cn2n1)Nc1cccc(F)c1	FLuc modulator 7.57µM (no result: Rab9 prom act, NPC1 promoter act, ELG1 genotox, SMN2 splice up)
O=C(NC1=NCCS1)c1sc2cc(F)ccc2c1Cl	FLuc modulator 2.4µM, Rab9 prom act 2.2µM, NPC1 promoter act 5µM, ELG1 genotox inconclusive, SMN2 splice up 7.1µM
CCCc1cc(C(=O)N/N=C/c2cccn2C)cs1	FLuc modulator 17µM, Rab9 prom act inconclusive, NPC1 promoter act inconclusive, ELG1 genotox 18µM (no result: SMN2 splice up)
CC(C)(C)C(=O)OC/C(N)=N/OC(=O)c1ccc(Cl)c(Cl)c1	FLuc modulator inconclusive (no result: SMN2 splice up)
CCSc1nnc(NC(=O)c2ccccn2)s1	FLuc modulator 8.49µM, Rab9 prom act inconclusive, NPC1 promoter act 0.891µM, ELG1 genotox 16.4µM, SMN2 splice up 3.98µM
C=CCn1c(C)cc(C(=O)COC(=O)CCc2cc(OC)c(OC)c(OC)c2)c1C	none (no result: FLuc modulator, Rab9 prom act, NPC1 promoter act, SMN2 splice up)
Cc1cccc(/C=N/NC(=O)c2cc(Br)ccc2O)n1	FLuc modulator 24µM, ELG1 genotox inconclusive (no result: SMN2 splice up)
COc1cc2[nH]c(-c3ccc(C)cc3)cc(=O)c2cc1OC	FLuc modulator 13µM, SMN2 splice up inconclusive
COc1cc(-c2nnc(-c3ccco3)o2)ccc1OCc1ccccc1	FLuc modulator 15.1µM, SMN2 splice up inconclusive
C=CCNC(=S)NC(=O)c1ccc(C)c(Br)c1	FLuc modulator 16.9µM, Rab9 prom act inconclusive, ELG1 genotox inconclusive, SMN2 splice up 14.1µM
O=C(O)CN1C(=O)NC2(CCc3ccccc32)C1=O (stereo not given)	none (no result: SMN2 splice up)
Nn1c(SCc2cn3cc(Cl)ccc3n2)nnc1-c1ccncc1	none
COc1ccc(Cn2nnc3c(=O)[nH]c(C4CCCN(C(=O)c5ccccc5)C4)nc32)cc1 (stereo not given)	none

Bioassay records deposited in PubChem by National Center for Advancing Translational Sciences (NCATS).
